In PubChem BioAssay (NCATS) one finds outcome and Potency data, which are given here for 28 compounds.

In assay [1] the target is Beta-2 adrenergic receptor (Homo sapiens) (UniProt P07550). The assay can be described thus: qHTS validation assay of beta-arrestin-biased ligands of beta2-adrenergic receptor (AID 485366). In a few lines:
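Agonism was measured as beta-arrestin recruitment to recombinant beta2-AR, releasing tTA to drive luciferase. Cells were exposed for 18 hr at 37 degrees C to a series up to 46 microM. %Activity from corrected luminescence gave concentration-response curves.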

Assay [2] concerns the target ATP-dependent 6-phosphofructokinase (Trypanosoma brucei brucei) (UniProt O15648). The assay can be described thus: qHTS Validation Assay to Find Inhibitors of T. brucei phosphofructokinase (AID 485368). In a few lines: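 ADP-Glo luminescence, two-step: residual ATP depleted, then ADP converted to ATP for luciferase. Enzyme 1.25 nM, F6P 0.5 mM, ATP 0.1 mM, pH 8.0 TEA buffer, 45 min RT. Curves fitted and classed by quality and efficacy.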
For orientation: qHTS replaces the single test concentration by a dilution series.

Assay [3] in a line: Quantitative high throughput screen for delayed death inhibitors of the malarial parasite plastid, 96 hour incubation (AID 488745). Note: potency is the fitted concentration of half-maximal effect; nearly all actives have a fitted effect of over 70% in size. The method, boiled down: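 Decreased firefly luciferase luminescence indicates inhibited growth of reporter-integrated P. falciparum after two generations (96 h, 37 C, 5% CO2). Infected erythrocytes at 0.1% parasitemia, 2% hematocrit, in Albumax-supplemented RPMI 1640.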

Assay [4] addresses Thioredoxin reductase 1, cytoplasmic (Rattus norvegicus) (UniProt O89049). The assay can be described thus: qHTS Assay for Substrates of Mammalian Selenoprotein Thioredoxin Reductase 1 (TrxR1) (AID 488772).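 Note: series mostly up to about 57 µM; a drop in NADPH fluorescence below the no-compound background marks a TrxR1 substrate.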 The method, boiled down:
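In this dual-purpose format, potential substrates are identified from the first fluorescence read after selenite addition, not from the 8-minute delta. Rat enzyme is preincubated with NADPH and then with compound at ~22 deg C.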

In assay [5] the target is Flap endonuclease 1 (Homo sapiens) (UniProt P39748). The assay can be described thus: qHTS Validation Assay for the Inhibitors of Human Flap endonuclease 1 (FEN1) (AID 488816). In a few lines: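 Enzyme reagent 10 nM; cpds pinned; 15 min RT preinc.; substrate 50 nM final; reads t=0 and 15 min; no-enzyme buffer wells as neg. control; normalized data, 4-parameter Hill fit.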
Flap endonuclease 1 (Homo sapiens), sequence (P39748 whole entry, looked up): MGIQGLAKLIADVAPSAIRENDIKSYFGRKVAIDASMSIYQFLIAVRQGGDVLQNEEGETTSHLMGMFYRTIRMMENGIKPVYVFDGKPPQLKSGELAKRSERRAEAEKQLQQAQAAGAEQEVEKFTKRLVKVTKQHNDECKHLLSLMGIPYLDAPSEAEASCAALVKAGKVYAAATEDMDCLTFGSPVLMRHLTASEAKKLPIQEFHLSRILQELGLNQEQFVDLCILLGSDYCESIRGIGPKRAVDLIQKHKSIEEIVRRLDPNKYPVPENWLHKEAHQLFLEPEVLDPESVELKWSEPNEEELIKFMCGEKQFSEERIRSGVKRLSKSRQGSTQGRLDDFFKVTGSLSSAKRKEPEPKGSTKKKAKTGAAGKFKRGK

Assay [6] deals with M-phase phosphoprotein 8 (Homo sapiens) (UniProt Q99549). The assay can be described thus: qHTS Validation Assay for Inhibitors for MPP8 Chromodomain Interactions with Methylated Histone Tails (AID 488949). Note: nearly all actives have a fitted effect of over 55% in size. Note: potency is the fitted concentration of half-maximal effect. The method, boiled down:
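AlphaScreen proximity signal from streptavidin donor and Ni-chelate acceptor beads (10 ug/mL each) reported binding of MPP8 to trimethyl-K9 H3(1-18) peptide, both at 50 nM. The complex formed 30 min before a 30 min compound exposure at room temperature, in PBS pH 7.4.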

Assay [7] deals with Chromobox protein homolog 1 (Homo sapiens) (UniProt P83916). The assay can be described thus: qHTS Validation Assay for Inhibitors of HP1-beta Chromodomain Interactions with Methylated Histone Tails (AID 488953). Note: nearly all actives have a fitted effect of over 50% in size. Note: potency is the fitted concentration of half-maximal effect. The method, boiled down: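 AlphaScreen proximity signal from streptavidin donor and nickel chelate acceptor beads (final 10 ug/mL) after 30 min dark incubation. Compounds had 30 min at room temperature with preformed complex of 50 nM HP1-beta and 50 nM b-H3(1-18)K9me3 in PBS pH 7.4 with 0.01% Tween-20.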
Chromobox protein homolog 1 (Homo sapiens), sequence (P83916 whole entry, looked up): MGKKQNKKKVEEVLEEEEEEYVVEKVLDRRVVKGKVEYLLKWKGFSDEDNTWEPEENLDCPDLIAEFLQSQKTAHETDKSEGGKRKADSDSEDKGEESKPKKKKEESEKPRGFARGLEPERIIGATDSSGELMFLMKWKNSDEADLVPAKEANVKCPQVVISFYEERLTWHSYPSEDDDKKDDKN

Assay [8] deals with Methanococcus maripaludis chaperonin (MmCpn) (UniProt Q6LX38). Description: High-Throughput Screening for Modulators of Cytosolic Chaperonin Activity: MmCpn Primary Screen (AID 488978).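 Note: 50 nM MmCpn enzyme hydrolysing 30 µM ATP at 37 °C.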 In a few lines:
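ATPase activity of 50 nM MmCpn was assayed with 30 uM ATP, 10 minutes at 37C, after a 5 min compound preincubation at room temperature. ADP production was read as HTRF emission at 590 and 665 nm.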

Assay [9] addresses Thioredoxin reductase 1, cytoplasmic (Rattus norvegicus) (UniProt O89049). The assay can be described thus: qHTS Assay for Inhibitors of Mammalian Selenoprotein Thioredoxin Reductase 1 (TrxR1) (AID 488773). Note: nearly all actives have a fitted effect of over 40% in size. Note: potency is the fitted concentration of half-maximal effect. To be noted: Potency: inhibition. The method, boiled down:
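Inhibition is scored from the loss of NADPH fluorescence between first and last reads of an 8-min kinetic run. Selenite (400 uM) was the substrate, added after 15 min compound preincubation at room temperature.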

Assay [10] can be described thus: Quantitative high throughput screen for delayed death inhibitors of the malarial parasite plastid, 48 hour incubation (AID 488752). Note: nearly all actives have a fitted effect of over 65% in size. In a few lines: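 One-generation (48 h) growth assay: a decrease in luciferase signal from an integrated reporter in P. falciparum-infected red cells (0.1% parasitemia, 2% hematocrit) after compound exposure at 37 C indicates parasite inhibition.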

Molecules are shown by their SMILES. Records with an inconclusive call do not appear. Activity calls are given as the source filed them. Calls come from the whole dose curve; as a rule, active = well fitted curve in the direction sought with a large enough effect; inconclusive = small, poorly fitted or top-dose-only effect, or another doubt; inactive = no such curve, though single readings can be large; an effect the other way counts as inactive or inconclusive.

M-phase phosphoprotein 8 (Homo sapiens), sequence (Q99549 whole entry, looked up): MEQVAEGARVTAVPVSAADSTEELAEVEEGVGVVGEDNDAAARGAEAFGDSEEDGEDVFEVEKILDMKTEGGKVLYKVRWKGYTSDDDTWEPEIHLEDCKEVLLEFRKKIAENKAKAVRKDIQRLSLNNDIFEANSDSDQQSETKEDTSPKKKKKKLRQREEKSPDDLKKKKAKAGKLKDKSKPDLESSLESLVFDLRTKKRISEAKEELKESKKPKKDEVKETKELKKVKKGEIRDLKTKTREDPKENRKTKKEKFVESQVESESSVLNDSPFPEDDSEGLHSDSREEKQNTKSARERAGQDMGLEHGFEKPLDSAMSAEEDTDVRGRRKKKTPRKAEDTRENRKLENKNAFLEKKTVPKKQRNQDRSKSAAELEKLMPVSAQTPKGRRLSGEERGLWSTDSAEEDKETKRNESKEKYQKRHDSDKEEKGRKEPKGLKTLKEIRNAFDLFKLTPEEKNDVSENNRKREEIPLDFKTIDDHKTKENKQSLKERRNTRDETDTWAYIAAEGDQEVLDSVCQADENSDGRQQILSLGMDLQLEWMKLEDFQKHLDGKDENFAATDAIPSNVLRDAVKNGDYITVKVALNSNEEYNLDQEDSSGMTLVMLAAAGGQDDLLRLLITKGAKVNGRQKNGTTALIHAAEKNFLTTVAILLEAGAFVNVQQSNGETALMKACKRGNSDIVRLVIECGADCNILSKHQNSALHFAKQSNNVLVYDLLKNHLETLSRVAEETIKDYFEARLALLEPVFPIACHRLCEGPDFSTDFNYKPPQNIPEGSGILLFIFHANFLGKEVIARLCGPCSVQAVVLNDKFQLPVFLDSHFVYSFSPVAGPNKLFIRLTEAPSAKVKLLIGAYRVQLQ
ATP-dependent 6-phosphofructokinase (Trypanosoma brucei brucei), sequence (O15648 whole entry, looked up): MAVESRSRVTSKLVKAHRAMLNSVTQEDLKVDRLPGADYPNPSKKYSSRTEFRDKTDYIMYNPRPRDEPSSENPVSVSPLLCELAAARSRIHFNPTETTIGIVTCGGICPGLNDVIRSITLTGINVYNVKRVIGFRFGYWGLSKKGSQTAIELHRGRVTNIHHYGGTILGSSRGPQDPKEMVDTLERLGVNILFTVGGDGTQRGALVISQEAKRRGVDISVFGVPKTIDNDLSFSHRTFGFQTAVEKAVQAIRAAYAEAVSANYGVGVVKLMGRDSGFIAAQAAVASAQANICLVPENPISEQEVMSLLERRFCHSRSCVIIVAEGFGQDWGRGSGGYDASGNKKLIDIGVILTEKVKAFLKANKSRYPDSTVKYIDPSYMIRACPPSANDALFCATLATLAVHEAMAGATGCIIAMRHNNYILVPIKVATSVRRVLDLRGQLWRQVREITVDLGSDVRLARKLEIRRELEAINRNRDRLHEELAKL
Beta-2 adrenergic receptor (Homo sapiens), sequence (P07550 whole entry, looked up): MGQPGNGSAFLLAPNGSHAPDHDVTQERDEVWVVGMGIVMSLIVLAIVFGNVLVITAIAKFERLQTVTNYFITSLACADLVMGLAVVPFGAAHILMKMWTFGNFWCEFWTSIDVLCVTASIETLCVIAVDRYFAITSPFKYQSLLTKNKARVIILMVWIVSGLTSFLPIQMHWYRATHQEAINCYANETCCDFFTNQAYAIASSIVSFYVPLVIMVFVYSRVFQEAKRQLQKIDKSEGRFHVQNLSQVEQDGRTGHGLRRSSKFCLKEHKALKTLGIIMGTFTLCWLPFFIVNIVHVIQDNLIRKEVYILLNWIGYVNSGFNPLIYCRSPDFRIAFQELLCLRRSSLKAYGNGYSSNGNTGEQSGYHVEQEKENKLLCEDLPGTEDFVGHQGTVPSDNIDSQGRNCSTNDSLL
Thioredoxin reductase 1, cytoplasmic (Rattus norvegicus), sequence (O89049 whole entry, looked up): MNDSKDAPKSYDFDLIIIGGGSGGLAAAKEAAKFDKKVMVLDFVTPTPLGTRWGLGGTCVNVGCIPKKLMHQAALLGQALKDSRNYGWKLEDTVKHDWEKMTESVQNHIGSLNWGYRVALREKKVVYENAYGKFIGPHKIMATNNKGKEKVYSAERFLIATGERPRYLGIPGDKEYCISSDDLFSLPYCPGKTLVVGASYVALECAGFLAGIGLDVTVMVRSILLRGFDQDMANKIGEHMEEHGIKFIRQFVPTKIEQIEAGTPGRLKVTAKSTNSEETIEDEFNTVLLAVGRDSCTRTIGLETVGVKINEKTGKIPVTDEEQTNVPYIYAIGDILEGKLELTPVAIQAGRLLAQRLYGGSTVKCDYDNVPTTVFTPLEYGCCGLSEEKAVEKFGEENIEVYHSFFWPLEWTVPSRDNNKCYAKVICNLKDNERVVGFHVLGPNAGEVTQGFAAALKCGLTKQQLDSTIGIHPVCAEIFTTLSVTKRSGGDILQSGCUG
Methanococcus maripaludis chaperonin (MmCpn), sequence (Q6LX38 1-543): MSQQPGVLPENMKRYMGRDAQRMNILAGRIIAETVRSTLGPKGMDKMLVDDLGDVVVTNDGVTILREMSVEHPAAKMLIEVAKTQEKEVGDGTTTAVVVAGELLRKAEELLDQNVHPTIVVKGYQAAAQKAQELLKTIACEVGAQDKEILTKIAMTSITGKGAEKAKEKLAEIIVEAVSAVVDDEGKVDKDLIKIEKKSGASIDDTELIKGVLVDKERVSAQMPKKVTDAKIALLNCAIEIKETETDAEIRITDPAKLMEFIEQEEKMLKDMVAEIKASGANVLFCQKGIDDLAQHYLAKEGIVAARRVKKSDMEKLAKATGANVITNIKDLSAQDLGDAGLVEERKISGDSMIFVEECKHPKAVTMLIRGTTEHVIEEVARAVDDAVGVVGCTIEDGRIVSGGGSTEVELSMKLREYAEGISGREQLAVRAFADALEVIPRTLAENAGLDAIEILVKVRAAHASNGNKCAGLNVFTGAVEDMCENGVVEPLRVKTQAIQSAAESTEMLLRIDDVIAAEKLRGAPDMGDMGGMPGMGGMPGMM

For `CC(C)(C)c1cc(/C=C(\C#N)C(N)=S)cc(C(C)(C)C)c1O`, the compound was classed as inactive in assay [1], in [4] and in assay [8]. In addition, the Potency entry in [2] and in assay [5] was “inactive” throughout. Also, the Potency is 9.28 µM (active) in assay [3], 11.2 µM (active) in assay [6] and 11.2 µM (active) in assay [7].

Turning to `CC(=O)SC1CC2=CC(=O)CC[C@]2(C)C2CC[C@@]3(C)C(CC[C@@]34CCC(=O)O4)C12` (some centres undefined), the result in assay [1], in assay [4] and in [8] was inactive. Moreover, the Potency result in assay [2], in [9], in assay [5], in [6] and in [7] was “inactive” each time.

As for `C[C@@H](NCCc1ccc(O)cc1)[C@@H](O)c1ccc(O)cc1`, the compound was called inactive in assay [1], in assay [4] and in [8]. Further, the Potency result in assay [2], in assay [10], in [9], in assay [5], in assay [6] and in assay [7] was “inactive” each time.

Take `O=S(=O)(c1cccc2c(Cl)cccc12)N1CCCNCC1`: the compound was classed as inactive in [1] and in assay [4]. Also, the Potency entry in [2], in [10], in assay [5], in assay [6] and in assay [7] was “inactive” each time.

For the compound `Cc1cccc(C)c1OCC(N)C(C)C` (centres undefined), the compound was classed as inactive in assay [1], in assay [4] and in [8]. For the same compound, the Potency entry in [2], in assay [10], in assay [9], in [5], in assay [6] and in assay [7] was “inactive” throughout.

Turning to `CCN(c1nc(N)c(C(=O)N=C(N)N)nc1Cl)C(C)C`, the compound was called inactive in assay [1], in assay [4] and in assay [8]. Moreover, the Potency entry in [2], in assay [10], in [9], in [5] and in assay [6] was “inactive” in each case.

Take `Brc1c(Br)c(Br)c2[nH]cnc2c1Br`: the result in [1], in assay [4] and in assay [8] was inactive. Also, the Potency entry in assay [2], in assay [9], in assay [5], in assay [6] and in assay [7] was “inactive” each time.

On to `c1ccc(CN2CCC3(CCCc4ccccc43)CC2)cc1`, for which the result in assay [1], in assay [4] and in [8] was inactive. Moreover, the Potency entry in assay [2], in assay [9], in assay [5], in [6] and in [7] was “inactive” throughout.

For the compound `CCCn1c(=O)c(C)cn2nc(N)nc12`, the call in assay [1] and in assay [4] was inactive. For the same compound, the Potency result in assay [2], in [9], in assay [5], in [6] and in assay [7] was “inactive” each time.

In the case of `CCCC(=O)NCCc1c2n(c3ccc(OC)cc13)CCCc1ccccc1-2`, the outcome in assay [1], in assay [4] and in assay [8] was inactive. Moreover, the Potency entry in assay [2], in assay [9] and in assay [5] was “inactive” throughout. The Potency in [6] is 28.2 µM (active); in assay [7] it was 35.5 µM (active).

Turning to `c1ccc2c(c1)CC(N1CCN(c3cccc4c3OCCO4)CC1)C2`, the compound was classed as inactive in assay [1], in assay [4] and in assay [8]. Further, the Potency result in [2], in assay [10], in assay [9], in assay [5] and in assay [6] was “inactive” throughout. Also, the Potency in [7] was 0.006 µM (active).

For the compound `C=C1C(=O)O[C@@H]2[C@H]3O[C@]3(C)CCC=C(C)CC[C@@H]12`, the call in assay [1], in assay [4] and in assay [8] was inactive. In addition, the Potency entry in assay [2], in assay [10], in assay [6] and in assay [7] was “inactive” each time. Moreover, the Potency in assay [9] was 16.8 µM (active).

As for `N[C@H](C(=O)O)[C@H](Cc1ccccc1)C(=O)O`, the compound was classed as inactive in [1] and in assay [4]. For the same compound, the Potency result in assay [2], in assay [9], in assay [5], in assay [6] and in assay [7] was “inactive” in each case.

As for `O=c1oc(Cl)c(Cl)c2ccccc12`, the compound was called inactive in assay [1], in assay [4] and in assay [8]. Also, the Potency result in assay [2], in [10] and in assay [5] was “inactive” in each case.

`Fc1ccc(CN(C2=NCCN2)c2c(Cl)cccc2Cl)cc1`: the compound was called inactive in [1] and in [4]. For the same compound, the Potency result in [2], in assay [9], in assay [5], in [6] and in assay [7] was “inactive” throughout.

For the compound `COc1cc([C@@H]2c3cc4c(cc3[C@H](O)C3COC(=O)[C@@H]32)OCO4)cc(OC)c1OC` (some centres undefined), the outcome in [1], in assay [4] and in assay [8] was inactive. Further, the Potency result in assay [2], in [9], in assay [5], in assay [6] and in [7] was “inactive” each time.

Turning to `COC(=O)C1=C(C)NC(C)=C([N+](=O)[O-])C1c1ccccc1C(F)(F)F` (centres undefined), the compound was called inactive in assay [1], in assay [4] and in assay [8]. Moreover, the Potency result in assay [2], in [9], in [5] and in assay [6] was “inactive” in each case.

On to `CCCn1c(=O)c2[nH]c(C3CCCC3)nc2n(CCC)c1=O`, for which the call in assay [1], in assay [4] and in assay [8] was inactive. The Potency result in assay [2], in assay [10], in [5], in assay [6] and in [7] was “inactive” throughout.

With `CC(=O)O[C@H]1Cc2ccccc2N(C(N)=O)c2ccccc21`, the result in assay [1], in assay [4] and in assay [8] was inactive. Further, the Potency result in assay [2], in assay [9], in assay [5] and in assay [6] was “inactive” each time.

With `NC(N)=[N+]1CCc2ccccc2C1`, the outcome in assay [1], in assay [4] and in assay [8] was inactive. Moreover, the Potency result in [2], in assay [10], in [9], in assay [5], in [6] and in [7] was “inactive” in each case.

In the case of `CC#CCOC(=O)c1c(C)nc2sc3c(c2c1N)CCC(O)C3` (centres undefined), the outcome in [1], in assay [4] and in [8] was inactive. For the same compound, the Potency result in assay [2], in [9], in [5], in assay [6] and in [7] was “inactive” each time.

Regarding `O=c1[nH]c(=S)[nH]c(-c2ccccc2)c1Cc1c(O)ccc2ccccc12`, the call in assay [1], in assay [4] and in [8] was inactive. Also, the Potency result in [2], in assay [9], in [5] and in assay [6] was “inactive” each time. Besides, in assay [7], the Potency is 44.7 µM (active).

Turning to `Nc1ccc(CCNc2ncnc3c2ncn3C2OC(CO)C(O)C2O)cc1` (centres undefined), the call in [1], in assay [4] and in assay [8] was inactive. For the same compound, the Potency result in assay [2], in assay [10], in assay [5], in assay [6] and in [7] was “inactive” each time.

For the compound `N[C@H]1CONC1=O`, the outcome in assay [1], in assay [4] and in assay [8] was inactive. Further, the Potency result in assay [2], in assay [9], in assay [5], in assay [6] and in assay [7] was “inactive” throughout.

Turning to `CC(=O)/C(C)=N/O`, the result in assay [1], in assay [4] and in [8] was inactive. Moreover, the Potency entry in assay [2], in assay [9], in [5], in assay [6] and in assay [7] was “inactive” throughout.

In the case of `C=CCN1CCc2cc(O)c(O)cc2C(c2ccccc2)C1` (centres undefined), the compound was called inactive in [1], in assay [4] and in assay [8]. Also, the Potency entry in assay [2], in [9], in [5] and in assay [6] was “inactive” each time.

As for `c1ccc(C(NCc2cccnc2)(c2ccccc2)c2ccccc2)cc1`, the compound was classed as inactive in assay [1], in [4] and in assay [8]. For the same compound, the Potency result in assay [2], in [9], in [5], in assay [6] and in [7] was “inactive” each time.

Turning to `CC(C)[C@@H]1CC[C@@H](C)C[C@@H]1P(=O)(c1ccccc1)c1ccccc1`, the result in [1], in [4] and in [8] was inactive. Further, the Potency entry in assay [2], in assay [9], in assay [5], in assay [6] and in [7] was “inactive” throughout.
